Test systems include RPMI-8226 leukemia; OVCAR-8 ovarian; OVCAR-5 ovarian; OVCAR-4 ovarian; SK-OV-3 ovarian; IGROV1 ovarian; OVCAR-3 ovarian; HS 578T breast; NCI/ADR-RES ovarian; T-47D breast; BT-549 breast; MDA-MB-435 melanoma; SW-620 colon; MCF7 breast; HCT-116 colon; HCC-2998 colon; KM12 colon.
What all share (assay): NCI-60 one-dose screen, 48 h (100 = growth as untreated, 0 = no growth, -100 = all killed)
What all share (conditions): 10 µM unless noted

Compounds without any hit were thinned out: in the full panel of roughly 83,000, 20% have a hit.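 Interpretation: 100, growth as untreated; towards 0, rising growth inhibition; 0, no net growth; 0 to -100, cell death. Compounds scoring below 10 were considered active.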 Unmarked numbers belong to inactive results. Active and inactive are the calls of the source.

For `C#C[C@]1(O)CC[C@H]2[C@@H]3CC=C4c5sc(Nc6cc(F)ccc6F)nc5CC[C@]4(C)[C@H]3CC[C@@]21C`, the growth in the experiment with RPMI-8226 leukemia was -28.3% (active); with OVCAR-8 ovarian it was 18.4%; in the experiment on OVCAR-5 ovarian it was 2.88% (active); with OVCAR-4 ovarian, 23%; in the experiment on SK-OV-3 ovarian, -1.09% (active); with IGROV1 ovarian it was -33.5% (active). The growth in the experiment on OVCAR-3 ovarian is -22.7% (active); with HS 578T breast it was -10.8% (active); in the experiment on NCI/ADR-RES ovarian, 7.49% (active); in the experiment with T-47D breast, -16.6% (active); in the experiment on BT-549 breast, 12.3%; in the experiment with MDA-MB-435 melanoma, -28.2% (active). In addition, the growth was -61.1% (active) in the experiment on SW-620 colon; -23.8% (active) in the experiment on MCF7 breast; -44.2% (active) in the experiment with HCT-116 colon; -78.8% (active) with HCC-2998 colon; -41.2% (active) with KM12 colon.

On to `CC1=NN(c2ccc(S(=O)(=O)O)cc2)C(=O)C1N=Nc1ccc(-c2ccc(N=Nc3ccc(OS(=O)(=O)c4ccc(C)cc4)cc3)c(S(=O)(=O)O)c2)cc1` (stereo not drawn), for which the growth was 74.5% in the experiment on RPMI-8226 leukemia; 102% with OVCAR-8 ovarian; 76.6% in the experiment on OVCAR-5 ovarian; 93.8% in the experiment on OVCAR-4 ovarian; 95.4% in the experiment on SK-OV-3 ovarian; -7.99% (active) in the experiment on IGROV1 ovarian. In addition, the growth in the experiment on OVCAR-3 ovarian was 111%; with HS 578T breast it was 80%; in the experiment with NCI/ADR-RES ovarian, 97.9%; in the experiment on T-47D breast, 90.3%; with BT-549 breast, 68.4%; in the experiment with MDA-MB-435 melanoma, 95.1%. In addition, the growth in the experiment with SW-620 colon is 103%; in the experiment with MCF7 breast, 88.7%; with HCT-116 colon, 93.9%; with HCC-2998 colon, 104%; in the experiment with KM12 colon, 105%.

As for `N#Cc1c(Nc2cccc(Cl)c2)sc(C(=O)c2cc3cc(Cl)ccc3o2)c1N`, the growth in the experiment with RPMI-8226 leukemia was 56.8%; in the experiment with OVCAR-8 ovarian, 67.4%; in the experiment with OVCAR-5 ovarian it was 86.4%; in the experiment with OVCAR-4 ovarian it was 92.5%; in the experiment on SK-OV-3 ovarian it was 97.9%; with IGROV1 ovarian, -8.05% (active). For the same compound, the growth was 111% in the experiment with OVCAR-3 ovarian; 105% with HS 578T breast; 84.3% with NCI/ADR-RES ovarian; 73.7% in the experiment with T-47D breast; 113% with BT-549 breast; 86.3% in the experiment with MDA-MB-435 melanoma. The growth in the experiment with SW-620 colon was 18.2%; with MCF7 breast, 70.2%; in the experiment with HCT-116 colon it was 72.4%; in the experiment with HCC-2998 colon, 105%; with KM12 colon, 34.5%.

Consider `Cc1ccc(-c2nc(SCC(=O)Nc3nc(-c4ccc(Cl)cc4)cs3)[nH]c(=O)c2C#N)cc1`, for which the growth with RPMI-8226 leukemia was 103%; in the experiment with OVCAR-8 ovarian it was 92.3%; in the experiment with OVCAR-5 ovarian, 94.3%; in the experiment on OVCAR-4 ovarian it was 111%; in the experiment on SK-OV-3 ovarian it was 100%; in the experiment with IGROV1 ovarian, 105%. Moreover, the growth is 115% in the experiment with OVCAR-3 ovarian; 90.5% with HS 578T breast; 109% with NCI/ADR-RES ovarian; 87.2% in the experiment with T-47D breast; 83.6% in the experiment on BT-549 breast; 107% in the experiment with MDA-MB-435 melanoma. The growth is 107% with SW-620 colon; 97.7% with MCF7 breast; 91.6% in the experiment with HCT-116 colon; 109% with HCC-2998 colon; 96.1% with KM12 colon.

Take `CCCCN(C)N=Nc1ccc(C(N)=O)cc1`: the growth in the experiment on RPMI-8226 leukemia was 114%; in the experiment with OVCAR-8 ovarian, 107%; with OVCAR-5 ovarian it was 99.2%; with OVCAR-4 ovarian it was 107%; in the experiment on SK-OV-3 ovarian, 121%; in the experiment with IGROV1 ovarian, 89.1%. For the same compound, the growth in the experiment with OVCAR-3 ovarian was 103%; in the experiment on HS 578T breast, 101%; in the experiment on NCI/ADR-RES ovarian, 106%; with T-47D breast it was 113%; with BT-549 breast it was 112%; in the experiment on MDA-MB-435 melanoma, 84.5%. For the same compound, the growth was 104% with SW-620 colon; 94% in the experiment on MCF7 breast; 107% in the experiment with HCT-116 colon; 101% with HCC-2998 colon; 107% in the experiment with KM12 colon.

Take `CCCCNc1nc(NN2C(=O)c3cccc4cccc(c34)C2=O)nc(-n2cnc3ccccc32)n1`: the growth is 86.9% with RPMI-8226 leukemia; 93.3% with OVCAR-8 ovarian; 83.8% with OVCAR-5 ovarian; 67.7% in the experiment on OVCAR-4 ovarian; 99.3% with SK-OV-3 ovarian; 80.4% with IGROV1 ovarian. Further, the growth with OVCAR-3 ovarian is 86.3%; in the experiment on HS 578T breast, 81.9%; in the experiment on NCI/ADR-RES ovarian, 91.5%; in the experiment with T-47D breast it was 74.7%; in the experiment with BT-549 breast, 98.8%; with MDA-MB-435 melanoma, 99.2%. In addition, the growth is 109% with SW-620 colon; 72.6% with MCF7 breast; 88.3% in the experiment with HCT-116 colon; 105% in the experiment with HCC-2998 colon; 25.4% in the experiment on KM12 colon.

On to `O=C(CCOCCNC(=O)COc1ccc2c(c1)OCC(c1ccc(F)cc1)C2=O)NCCCC(O)(P(=O)(O)O)P(=O)(O)O` (stereo not drawn), for which the growth is 108% in the experiment with RPMI-8226 leukemia; 104% in the experiment with OVCAR-8 ovarian; 103% in the experiment with OVCAR-5 ovarian; 99.2% in the experiment on OVCAR-4 ovarian; 108% in the experiment on SK-OV-3 ovarian; 118% with IGROV1 ovarian. Moreover, the growth is 104% in the experiment on OVCAR-3 ovarian; 105% with HS 578T breast; 107% in the experiment with NCI/ADR-RES ovarian; 101% in the experiment on T-47D breast; 105% with BT-549 breast; 102% in the experiment with MDA-MB-435 melanoma. In addition, the growth in the experiment on SW-620 colon was 101%; with MCF7 breast it was 89%; in the experiment on HCT-116 colon, 101%; in the experiment on HCC-2998 colon, 98%; in the experiment on KM12 colon, 100%.

Regarding `COc1ccc([C@H]2c3cc(OC)c(OC)cc3C=C(C=O)C2CO)cc1OC` (stereo partly drawn), the growth is 61.5% in the experiment on RPMI-8226 leukemia; 60.8% in the experiment with OVCAR-8 ovarian; 106% with OVCAR-5 ovarian; 63.5% with OVCAR-4 ovarian; 73.3% in the experiment with SK-OV-3 ovarian; 34.1% with IGROV1 ovarian. Moreover, the growth with OVCAR-3 ovarian was -30.6% (active); in the experiment on HS 578T breast it was 14.2%; with NCI/ADR-RES ovarian, 70.8%; with T-47D breast it was 45.2%; with BT-549 breast, 58.6%; in the experiment on MDA-MB-435 melanoma, -24% (active). Moreover, the growth in the experiment with SW-620 colon is 21.5%; in the experiment on MCF7 breast, 18.5%; in the experiment on HCT-116 colon, 23.8%; with HCC-2998 colon, 58.4%; with KM12 colon, 21%.

As to `COc1ccc(/C=N/Nc2cc(=O)[nH]c3ccc(C)cc23)cc1`, the growth in the experiment on RPMI-8226 leukemia was 81.6%; in the experiment with OVCAR-8 ovarian, 95.6%; in the experiment with OVCAR-5 ovarian, 98%; in the experiment on OVCAR-4 ovarian, 109%; in the experiment with SK-OV-3 ovarian, 87.6%; in the experiment with IGROV1 ovarian it was 98.4%. Further, the growth with OVCAR-3 ovarian is 104%; in the experiment on HS 578T breast, 88.3%; in the experiment on NCI/ADR-RES ovarian, 94.9%; in the experiment on T-47D breast, 70.7%; in the experiment with BT-549 breast it was 88.3%; in the experiment on MDA-MB-435 melanoma, 102%. Also, the growth is 96.8% in the experiment on SW-620 colon; 78.1% in the experiment on MCF7 breast; 83.1% with HCT-116 colon; 99.2% in the experiment on HCC-2998 colon; 105% in the experiment on KM12 colon.

Source of the values: PubChem BioAssay (NCI).
